This passage reports efficacy and outcome results from PubChem BioAssay (NCATS).

Unmarked numbers belong to inactive results. For some assays here: Results with a measured potency or affinity are listed apart. Activity calls are given as the source filed them. How the calls were made is not given here.

For test [1] the following is noted: Ebola virus entry assay, green fluorescence channel.
The conditions of test [2]: Ebola virus entry assay, blue channel fluorescence.
Wherever efficacy is given: 0% is about no effect.

For `CCC(=O)c1c(O)cc(O)cc1O`, the efficacy in test [1] was 21.1%. The call in test [2] was inactive.
On the same counts, the results for `CC(N=C(NC#N)Nc1ccncc1)C(C)(C)C` (stereo not given) are -23.2% and “inactive”.
The like results for `COc1ccc(NS(=O)(=O)c2ccc(N)cc2)nn1` were, in that order, 8.59% and “inactive”.
The like results for `O=C(O)c1[nH]n(-c2ccc(S(=O)(=O)O)cc2)c(=O)c1N=Nc1ccc(S(=O)(=O)O)cc1` were, in that order, 23% and “inactive”.
For the compound `CC(C(=O)O)c1ccc(/C=C2\CCCCC2=O)cc1` (stereo not given), in test [1], the efficacy is 13.8%. In addition, the compound was classed as inactive in test [2].
On the same counts, the results for `CN(C)CCN(Cc1ccsc1)c1ccccn1` are -18.4% and “inactive”.
On to `CC(=O)OCC(=O)[C@@]1(OC(C)=O)[C@@H](C)C[C@H]2[C@@H]3C[C@H](F)C4=CC(=O)C=C[C@]4(C)[C@@]3(F)[C@@H](O)C[C@@]21C`, for which, in test [1], the efficacy is 58.7%. The call in test [2] was inactive.
The like results for `CCOC(N)=O` were, in that order, -34.6% and “inactive”.
Take `CC1(C)Oc2ccc(C#N)cc2[C@@H](N2CCCC2=O)[C@@H]1O`: the efficacy in test [1] was -10.5%. For the same compound, the call in test [2] was inactive.
In the case of `COc1ccc(-c2ccc3cc(C(=O)O)ccc3c2)cc1C12CC3CC(CC(C3)C1)C2`, the efficacy in test [1] is 13%. The compound was classed as inactive in test [2].
